Where two headings read alike, the source gives them in different places.

Among the data in article PMC11062922 (Nature Chemical Biology, 2023) are potency estimated from few doses values, retold here.

What all share (design): species or system human, MV4-11 + K-562 + COLO205 + SK-N-BE2 + OVCAR-8
The test system of one assay is CAMK2B. Particulars: read-out: apparent Kd, n = 1.
Another assay has as its system CDC7. The following applies: read-out: apparent Kd; compound concentrations:100 nM and 1000 nM (sheet 'Samples'); n = 1.
The test system of another assay is FN3K. The following applies: read-out: apparent Kd; compound concentrations:100 nM and 1000 nM (sheet 'Samples'); n = 1.
The next assay has as its system GAK. Particulars: read-out: apparent Kd; compound concentrations:100 nM and 1000 nM (sheet 'Samples'); n = 1.
The subject of another assay is ICK. Particulars: read-out: apparent Kd; compound concentrations:100 nM and 1000 nM (sheet 'Samples'); n = 1.
The next assay deals with MAPK10. Particulars: read-out: apparent Kd; compound concentrations:100 nM and 1000 nM (sheet 'Samples'); n = 1.
A further assay concerns RIPK2. The following applies: read-out: apparent Kd; compound concentrations:100 nM and 1000 nM (sheet 'Samples'); n = 1.
Another assay relates to CDC42BPG. The following applies: read-out: apparent Kd, n = 1.
The test system of the next assay is EGFR. The following applies: read-out: apparent Kd; compound concentrations: 100 nM and 1000 nM (sheet 'Samples'), CATDS: 0.39562285113590601; n = 1.
The next assay concerns FLT3. Particulars: read-out: apparent Kd, n = 1.
For a further assay, the system named is PBK. Particulars: read-out: apparent Kd; compound concentrations:100 nM and 1000 nM (sheet 'Samples'); n = 1.
The subject of another assay is PKN1. The following applies: read-out: apparent Kd, n = 1.
For another assay, the system named is TGFBR2. Particulars: read-out: apparent Kd; compound concentrations: 100 nM and 1000 nM (sheet 'Samples'), CATDS: 0.26695766684010303; n = 1.
For another assay, the system named is DDR1. The following applies: read-out: apparent Kd; compound concentrations: 100 nM and 1000 nM (sheet 'Samples'), CATDS: 0.140210166469808; n = 1.
The next assay relates to T1, DJA1.
T1 construct: gene DNAJA1
Particulars: read-out: apparent Kd; compound concentrations: 100 nM and 1000 nM (sheet 'Samples'), CATDS: 0.100265839502576; n = 1.

Another assay concerns PIK3C3. The following applies: read-out: apparent Kd; compound concentrations: 100 nM and 1000 nM (sheet 'Samples'), CATDS: 0.105221440009215; n = 1.
The next assay has as its system PIK3CA. The following applies: read-out: apparent Kd; compound concentrations: 100 nM and 1000 nM (sheet 'Samples'), CATDS: 0.28704207187710601; n = 1.
For a further assay, the system named is PIK3CG. The following applies: read-out: apparent Kd; compound concentrations: 100 nM and 1000 nM (sheet 'Samples'), CATDS: 0.108238843984754; n = 1.
In a further assay the test system is RET. Particulars: read-out: apparent Kd; compound concentrations: 100 nM and 1000 nM (sheet 'Samples'), CATDS: 0.12612517113031699; n = 1.
The next assay deals with CDC42BPA. The following applies: read-out: apparent Kd; compound concentrations: 100 nM and 1000 nM (sheet 'Samples'), CATDS: 7.0311293069570804E-2; n = 1.
In a further assay the test system is CDC42BPB. Particulars: read-out: apparent Kd; compound concentrations: 100 nM and 1000 nM (sheet 'Samples'), CATDS: 0.16933732506395899; n = 1.
For the next assay, the system named is LATS1. Particulars: read-out: apparent Kd; compound concentrations: 100 nM and 1000 nM (sheet 'Samples'), CATDS: 4.6540265787969097E-2; n = 1.
The next assay concerns PKN2. The following applies: read-out: apparent Kd; compound concentrations: 100 nM and 1000 nM (sheet 'Samples'), CATDS: 4.4394319464929097E-2; n = 1.
A further assay deals with PRKACA. Particulars: read-out: apparent Kd; compound concentrations: 100 nM and 1000 nM (sheet 'Samples'), CATDS: 0.118024991958308; n = 1.
For a further assay, the system named is PRKACB. Particulars: read-out: apparent Kd; compound concentrations: 100 nM and 1000 nM (sheet 'Samples'), CATDS: 8.0327411283578495E-2; n = 1.
The subject of another assay is PRKCA. Particulars: read-out: apparent Kd; compound concentrations: 100 nM and 1000 nM (sheet 'Samples'), CATDS: 4.1587552070859297E-2; n = 1.
The test system of a further assay is PRKCD. The following applies: read-out: apparent Kd; compound concentrations: 100 nM and 1000 nM (sheet 'Samples'), CATDS: 4.48878810193531E-2; n = 1.
A further assay concerns PRKG1. Particulars: read-out: apparent Kd; compound concentrations: 100 nM and 1000 nM (sheet 'Samples'), CATDS: 6.8591269035778196E-2; n = 1.
A further assay deals with PRKX. The following applies: read-out: apparent Kd; compound concentrations: 100 nM and 1000 nM (sheet 'Samples'), CATDS: 6.1188840569936599E-2; n = 1.
Another assay relates to ROCK1. Particulars: read-out: apparent Kd; compound concentrations: 100 nM and 1000 nM (sheet 'Samples'), CATDS: 0.14218227493934099; n = 1.
In a further assay the test system is ROCK2. Particulars: read-out: apparent Kd; compound concentrations: 100 nM and 1000 nM (sheet 'Samples'), CATDS: 0.152164814838194; n = 1.
The subject of another assay is TP53RK. Particulars: read-out: apparent Kd; compound concentrations: 100 nM and 1000 nM (sheet 'Samples'), CATDS: 4.1650793572711099E-2; n = 1.
[1] abbreviates: compound concentrations:100 nM and 1000 nM (sheet 'Samples').

As for `COc1cc2ncnc(Nc3cccc(Br)c3)c2cc1OC.Cl` [GI230329A], the potency estimated from few doses in the assay with CAMK2B (setting [1]) is 0.405 µM; in the assay on CDC7, 2.06 µM; in the assay on FN3K it was 2.15 µM; in the assay with GAK, 0.319 µM; with ICK it was 1.37 µM; in the assay on MAPK10, 0.956 µM. Also, the potency estimated from few doses in the assay with RIPK2 was 1.14 µM.

`CS(=O)(=O)CCNCc1ccc(-c2ccc3ncnc(Nc4ccc(OCc5cccc(C(F)(F)F)c5)cc4)c3c2)o1.Cl` [GW567808A]: the values for the potency estimated from few doses with CDC42BPG (setting [1]), in the assay on EGFR and in the assay on FLT3 (setting [1]) were 1.82 µM, 0.995 µM and 1.43 µM, respectively.

In the case of `C[C@@H]1CCN(C(=O)CO)C[C@@H]1N(C)c1ncnc2[nH]ccc12` [PFE-PKIS_34], the potency estimated from few doses is 0.563 µM with CAMK2B (setting [1]), 1.93 µM in the assay with PBK and 1.14 µM with PKN1 (setting [1]).

With `CC(=O)c1cccc(NC(=O)NC2CCN(c3ccnc(Nc4ccc(F)cc4)n3)C2)c1` (stereo not drawn) [GSK1379710A], the potency estimated from few doses in the assay with CAMK2B (compound concentrations: 100 nM and 1000 nM (sheet 'Samples'), CATDS: 0.45537516387232402) is 0.658 µM; in the assay on CDC42BPG (compound concentrations: 100 nM and 1000 nM (sheet 'Samples'), CATDS: 0.32700083085172899), 1.22 µM; in the assay with TGFBR2, 2 µM.

For `CN1CCN(CCCNc2nc3ccc(Oc4ccc(NC(=O)Nc5cc(C(F)(F)F)ccc5F)cc4)cc3[nH]2)CC1.Cl` [GW700494A], the potency estimated from few doses in the assay with CDC42BPG (compound concentrations: 100 nM and 1000 nM (sheet 'Samples'), CATDS: 0.120544348793502) is 1.13 µM; in the assay with DDR1, 0.826 µM; in the assay on DJA1, 1.78 µM; in the assay with FLT3 (compound concentrations: 100 nM and 1000 nM (sheet 'Samples'), CATDS: 0.118432535218852), 1.17 µM; in the assay with PIK3C3 it was 1.56 µM; with PIK3CA, 0.263 µM. The values for the potency estimated from few doses in the assay with PIK3CG and in the assay with RET were 1.45 µM and 1.02 µM, respectively.

With `NCCC(NC(=O)c1cc(Br)c(-c2ccnc3[nH]ccc23)s1)c1ccccc1.NCCC(NC(=O)c1cc(Br)c(-c2ccnc3[nH]ccc23)s1)c1ccccc1.O=C(O)C(F)(F)F.O=C(O)C(F)(F)F` (stereo not drawn) [GSK1307810A], the potency estimated from few doses was 0.227 µM in the assay with CDC42BPA; 0.0304 µM with CDC42BPB; 0.0172 µM in the assay with CDC42BPG (compound concentrations: 100 nM and 1000 nM (sheet 'Samples'), CATDS: 0.24390813090815999); 1.11 µM in the assay on LATS1; 0.988 µM in the assay with PKN1 (compound concentrations: 100 nM and 1000 nM (sheet 'Samples'), CATDS: 4.7667379026866498E-2); 1.41 µM with PKN2. The potency estimated from few doses is 0.0602 µM in the assay with PRKACA; 0.153 µM in the assay with PRKACB; 2.07 µM in the assay on PRKCA; 1.33 µM with PRKCD; 0.245 µM in the assay on PRKG1; 0.36 µM in the assay on PRKX. The figures for the potency estimated from few doses with ROCK1, with ROCK2 and with TP53RK were 0.0416 µM, 0.0367 µM and 2.05 µM, respectively.
